The supplement of paper PMC9446081
± gives the standard deviation of the averaged measurements.

Key:
Assay in all cases: relative enzymatic activity vs untreated control (fraction); higher = less inhibition
Conditions in all cases: 100 µM; incubation time: 2 h at 37 C
DNA gyrase = tested on: DNA gyrase
Procedure: (§1)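 In vitro enzymatic inhibition assays (ProFoldin kits) for 12 purified essential E. coli enzymes or complexes, each treated with 218 active antibacterial compounds at 100 µM for 2 h at 37°C. Read-outs were fluorescence or absorbance (phosphate detection, dye binding), converted to activity via standard curves and expressed relative to untreated DMSO controls.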

DNA helicase = DNA helicase (UniProt P0ACB1)
Procedure: as §1

DNA ligase = DNA ligase (UniProt B1XA82)
Procedure: as §1

DNA polymerase = DNA polymerase (UniProt P10443)
Procedure: as §1

DNA primase = DNA primase (UniProt P0ABS7)
Procedure: as §1

GlmU = GlmU (UniProt A7ZTU1)
Procedure: as §1

Guanlyate kinase = Guanlyate kinase (UniProt Q0TBG1)
Procedure: as §1

MurA = MurA (UniProt Q3YX52)
Procedure: as §1

MurD = molecular target: T1, MurD (UniProt P14900)
T1 sequence (whole entry): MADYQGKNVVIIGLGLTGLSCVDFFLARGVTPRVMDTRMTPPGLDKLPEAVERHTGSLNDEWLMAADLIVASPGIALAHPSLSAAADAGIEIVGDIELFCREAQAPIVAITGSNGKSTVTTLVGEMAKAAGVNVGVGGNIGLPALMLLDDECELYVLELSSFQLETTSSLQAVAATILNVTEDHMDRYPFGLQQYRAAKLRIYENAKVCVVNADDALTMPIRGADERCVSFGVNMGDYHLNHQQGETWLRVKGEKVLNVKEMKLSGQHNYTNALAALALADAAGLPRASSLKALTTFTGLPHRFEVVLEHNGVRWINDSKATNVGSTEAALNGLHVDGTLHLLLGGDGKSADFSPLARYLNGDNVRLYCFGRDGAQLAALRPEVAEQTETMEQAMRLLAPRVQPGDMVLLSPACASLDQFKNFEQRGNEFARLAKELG
Procedure: as §1

MurF = molecular target: T2, MurF (UniProt P11880)
T2 sequence (whole entry): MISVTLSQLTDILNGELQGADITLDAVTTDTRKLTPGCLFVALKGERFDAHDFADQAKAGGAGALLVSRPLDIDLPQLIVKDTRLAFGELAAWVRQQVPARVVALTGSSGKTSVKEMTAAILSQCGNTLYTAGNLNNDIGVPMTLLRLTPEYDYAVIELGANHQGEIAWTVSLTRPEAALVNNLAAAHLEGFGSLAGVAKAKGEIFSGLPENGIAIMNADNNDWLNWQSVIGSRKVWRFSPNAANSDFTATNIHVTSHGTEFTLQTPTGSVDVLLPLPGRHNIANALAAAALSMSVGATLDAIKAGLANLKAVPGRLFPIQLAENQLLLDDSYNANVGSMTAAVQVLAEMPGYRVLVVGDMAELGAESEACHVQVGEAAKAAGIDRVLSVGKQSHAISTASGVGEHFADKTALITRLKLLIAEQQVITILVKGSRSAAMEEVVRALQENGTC
Procedure: as §1

RNA polymerase = tested on: RNA polymerase
Procedure: as §1

Sequence of Guanlyate kinase (Q0TBG1 whole entry): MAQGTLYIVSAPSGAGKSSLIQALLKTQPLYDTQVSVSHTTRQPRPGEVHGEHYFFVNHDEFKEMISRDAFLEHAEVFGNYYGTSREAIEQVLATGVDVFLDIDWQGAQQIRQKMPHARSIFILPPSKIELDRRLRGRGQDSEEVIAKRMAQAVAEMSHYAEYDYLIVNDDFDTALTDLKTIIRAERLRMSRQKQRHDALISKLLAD
Sequence of DNA primase (P0ABS7 whole entry): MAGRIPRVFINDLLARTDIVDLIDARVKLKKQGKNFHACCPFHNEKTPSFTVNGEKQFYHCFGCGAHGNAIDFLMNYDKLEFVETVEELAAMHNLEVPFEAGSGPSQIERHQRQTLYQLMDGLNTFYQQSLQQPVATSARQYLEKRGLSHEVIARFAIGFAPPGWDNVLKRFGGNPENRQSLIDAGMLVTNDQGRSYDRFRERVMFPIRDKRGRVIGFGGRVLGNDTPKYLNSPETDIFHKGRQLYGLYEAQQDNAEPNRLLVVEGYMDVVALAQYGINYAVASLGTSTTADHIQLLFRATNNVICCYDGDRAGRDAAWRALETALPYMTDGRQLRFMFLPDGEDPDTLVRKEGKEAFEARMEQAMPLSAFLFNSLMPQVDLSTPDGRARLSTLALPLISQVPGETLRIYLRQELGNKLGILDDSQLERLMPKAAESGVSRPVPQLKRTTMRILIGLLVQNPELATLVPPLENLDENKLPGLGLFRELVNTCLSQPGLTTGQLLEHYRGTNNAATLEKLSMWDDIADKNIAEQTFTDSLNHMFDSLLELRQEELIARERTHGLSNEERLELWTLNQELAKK
Sequence of DNA ligase (B1XA82 whole entry): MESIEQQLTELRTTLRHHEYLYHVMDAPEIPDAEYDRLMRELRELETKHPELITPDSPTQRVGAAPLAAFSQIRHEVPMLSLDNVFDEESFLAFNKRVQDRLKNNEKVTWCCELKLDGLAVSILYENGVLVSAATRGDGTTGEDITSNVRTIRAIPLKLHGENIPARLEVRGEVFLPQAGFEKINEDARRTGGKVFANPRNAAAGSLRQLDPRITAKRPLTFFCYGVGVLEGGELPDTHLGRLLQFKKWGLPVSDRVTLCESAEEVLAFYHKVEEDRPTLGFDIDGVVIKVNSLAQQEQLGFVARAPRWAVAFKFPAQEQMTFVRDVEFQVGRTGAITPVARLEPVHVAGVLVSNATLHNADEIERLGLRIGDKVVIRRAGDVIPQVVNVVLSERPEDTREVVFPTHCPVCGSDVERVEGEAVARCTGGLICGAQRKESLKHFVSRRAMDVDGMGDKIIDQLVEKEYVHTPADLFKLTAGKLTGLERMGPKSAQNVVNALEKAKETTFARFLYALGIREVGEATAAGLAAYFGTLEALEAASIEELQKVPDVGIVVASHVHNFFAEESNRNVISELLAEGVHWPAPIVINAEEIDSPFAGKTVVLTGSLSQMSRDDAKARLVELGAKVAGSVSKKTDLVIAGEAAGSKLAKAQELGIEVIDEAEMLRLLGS
Sequence of DNA polymerase (P10443 whole entry): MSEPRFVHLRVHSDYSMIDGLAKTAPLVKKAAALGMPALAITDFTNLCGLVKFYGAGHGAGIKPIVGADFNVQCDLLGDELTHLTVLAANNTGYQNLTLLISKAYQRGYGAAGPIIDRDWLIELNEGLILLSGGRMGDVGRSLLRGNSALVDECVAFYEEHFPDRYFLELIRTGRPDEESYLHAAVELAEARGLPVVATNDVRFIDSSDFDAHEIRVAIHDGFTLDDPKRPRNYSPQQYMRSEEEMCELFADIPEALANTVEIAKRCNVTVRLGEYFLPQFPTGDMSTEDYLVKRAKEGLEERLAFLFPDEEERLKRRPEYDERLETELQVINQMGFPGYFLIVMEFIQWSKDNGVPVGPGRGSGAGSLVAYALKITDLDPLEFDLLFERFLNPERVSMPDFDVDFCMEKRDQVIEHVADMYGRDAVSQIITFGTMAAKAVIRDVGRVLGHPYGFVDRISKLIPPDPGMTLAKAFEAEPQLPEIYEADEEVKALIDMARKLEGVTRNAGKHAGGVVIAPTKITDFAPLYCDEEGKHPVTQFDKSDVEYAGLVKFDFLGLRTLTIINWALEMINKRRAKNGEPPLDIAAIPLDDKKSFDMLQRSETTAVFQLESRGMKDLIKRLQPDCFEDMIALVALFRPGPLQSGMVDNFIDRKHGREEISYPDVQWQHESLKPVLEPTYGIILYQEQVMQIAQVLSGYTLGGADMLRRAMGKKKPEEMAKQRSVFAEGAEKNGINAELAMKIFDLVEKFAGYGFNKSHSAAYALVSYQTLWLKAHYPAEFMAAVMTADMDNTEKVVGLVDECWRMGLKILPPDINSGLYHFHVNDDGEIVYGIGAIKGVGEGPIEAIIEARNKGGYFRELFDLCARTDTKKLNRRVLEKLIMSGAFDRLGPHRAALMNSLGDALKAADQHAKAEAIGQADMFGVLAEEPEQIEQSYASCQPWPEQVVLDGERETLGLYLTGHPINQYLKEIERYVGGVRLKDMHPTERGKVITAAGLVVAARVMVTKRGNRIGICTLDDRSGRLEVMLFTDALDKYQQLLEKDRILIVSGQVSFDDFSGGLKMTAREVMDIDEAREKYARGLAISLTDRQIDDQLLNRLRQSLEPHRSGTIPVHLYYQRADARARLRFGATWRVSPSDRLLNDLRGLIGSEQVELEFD
Sequence of DNA helicase (P0ACB1 whole entry): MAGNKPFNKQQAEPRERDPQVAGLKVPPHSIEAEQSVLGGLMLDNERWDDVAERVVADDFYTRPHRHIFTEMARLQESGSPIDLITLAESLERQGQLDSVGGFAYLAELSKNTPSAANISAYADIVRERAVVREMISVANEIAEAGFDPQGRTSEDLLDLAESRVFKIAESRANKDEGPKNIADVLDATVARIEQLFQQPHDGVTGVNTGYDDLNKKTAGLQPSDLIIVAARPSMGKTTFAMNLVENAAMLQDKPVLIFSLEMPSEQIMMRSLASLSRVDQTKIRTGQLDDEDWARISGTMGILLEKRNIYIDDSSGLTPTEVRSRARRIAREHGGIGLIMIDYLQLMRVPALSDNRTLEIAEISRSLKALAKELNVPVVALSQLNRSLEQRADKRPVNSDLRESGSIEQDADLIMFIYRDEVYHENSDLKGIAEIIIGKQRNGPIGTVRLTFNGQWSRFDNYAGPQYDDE
Sequence of GlmU (A7ZTU1 whole entry, looked up): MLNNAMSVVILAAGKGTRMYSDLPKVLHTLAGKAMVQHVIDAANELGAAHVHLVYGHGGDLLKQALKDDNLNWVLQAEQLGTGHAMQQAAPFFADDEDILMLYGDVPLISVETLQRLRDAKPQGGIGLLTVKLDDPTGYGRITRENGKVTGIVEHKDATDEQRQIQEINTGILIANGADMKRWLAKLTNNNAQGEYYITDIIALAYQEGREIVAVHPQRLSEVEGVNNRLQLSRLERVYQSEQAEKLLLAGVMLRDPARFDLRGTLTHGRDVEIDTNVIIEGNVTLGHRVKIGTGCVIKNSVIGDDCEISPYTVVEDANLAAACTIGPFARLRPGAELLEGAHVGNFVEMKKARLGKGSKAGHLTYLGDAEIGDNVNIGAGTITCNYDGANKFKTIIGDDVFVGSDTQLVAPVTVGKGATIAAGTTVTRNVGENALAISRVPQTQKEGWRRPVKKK
Sequence of MurA (Q3YX52 whole entry): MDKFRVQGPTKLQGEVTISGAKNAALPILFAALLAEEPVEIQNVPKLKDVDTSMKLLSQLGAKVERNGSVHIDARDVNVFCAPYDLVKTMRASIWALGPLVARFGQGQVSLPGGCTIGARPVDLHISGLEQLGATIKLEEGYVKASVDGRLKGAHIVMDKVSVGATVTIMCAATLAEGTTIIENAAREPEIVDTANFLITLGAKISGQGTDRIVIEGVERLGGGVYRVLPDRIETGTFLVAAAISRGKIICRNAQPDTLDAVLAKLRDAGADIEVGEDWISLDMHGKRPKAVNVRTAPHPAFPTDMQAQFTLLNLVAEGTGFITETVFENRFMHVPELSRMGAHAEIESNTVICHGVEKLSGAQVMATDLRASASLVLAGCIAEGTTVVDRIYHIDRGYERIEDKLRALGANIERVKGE

SMILES	relative enzymatic activity (DNA gyrase)	relative enzymatic activity (DNA helicase)	relative enzymatic activity (DNA ligase)	relative enzymatic activity (DNA polymerase)	relative enzymatic activity (DNA primase)	relative enzymatic activity (GlmU)	relative enzymatic activity (Guanlyate kinase)	relative enzymatic activity (MurA)	relative enzymatic activity (MurD)	relative enzymatic activity (MurF)	relative enzymatic activity (RNA polymerase)
CCCC[P+](CCCC)(CCCC)Cc1ccc(NC(=O)[C@H](Cc2ccc3ccccc3c2)N/C(=N/C2CCCCC2)NC2CCCCC2)cc1	0.00696 ± 0.0098	0.0186 ± 0.0015	1.08 ± 0.094	0.73 ± 0.026	0.595 ± 0.0097	0.134 ± 0.011	0.223 ± 0.023	0.0355 ± 0.0073	0.167 ± 0.12	0.108 ± 0.017	0.346 ± 0.01
CS(=O)(=O)c1ccc(C(O)C(CF)NC(=O)C(Cl)Cl)cc1 (stereo not drawn)	0.854 ± 0.44	0.577 ± 0.2	1.21 ± 0.24	1.29 ± 0.35	0.8787 ± 0.0014	0.977 ± 0.042	0.976 ± 0.14	0.796 ± 0.099	0.575 ± 0.38	0.945 ± 0.21	0.916 ± 0.026
N[C@@H]1CN(c2c(F)cc3c(=O)c(C(=O)O)cn([C@@H]4C[C@@H]4F)c3c2Cl)CC12CC2	0.186 ± 0.26	0.435 ± 0.025	0.852 ± 0.06	1.1 ± 0.085	0.84 ± 0.012	0.987 ± 0.012	1 ± 0.11	0.524 ± 0.094	0.591 ± 0.41	1.31 ± 0.28	0.979 ± 0.15
CO[C@@]12[C@@H]3N[C@@H]3CN1C1=C(C(=O)C(N)=C(C)C1=O)[C@@H]2COC(N)=O	1.25 ± 0.4	0.689 ± 0.37	0.844 ± 0.031	1.17 ± 0.19	0.837 ± 0.014	0.979 ± 0.0078	0.861 ± 0.01	0.431 ± 0.072	0.615 ± 0.42	0.942 ± 0.24	0.82 ± 0.035
Cn1nnnc1SCC1=C(C(=O)[O-])N2C(=O)C(NC(=O)C(O)c3ccccc3)C2SC1.[Na+] (stereo not drawn)	0.841 ± 0.26	0.638 ± 0.12	1.42 ± 0.27	1.19 ± 0.25	0.689 ± 0.18	1.16 ± 0.18	0.942 ± 0.17	0.0762 ± 0.016	0.636 ± 0.44	0.988 ± 0.21	1.16 ± 0.45
CN1CCN(c2c(F)cc3c(=O)c(C(=O)O)cn4c3c2SCC4)CC1	0.0039 ± 0.0055	0.623 ± 0.2	1.02 ± 0.03	1.21 ± 0.25	0.807 ± 0.022	0.952 ± 0.026	0.926 ± 0.19	0.7644 ± 0.0074	0.608 ± 0.44	0.899 ± 0.27	0.844 ± 0.023
COC12C(COC(N)=O)C3=C(C(=O)C(C)=C(N)C3=O)N1CC1NC12 (stereo not drawn)	1.01 ± 0.063	0.964 ± 0.15	1.03 ± 0.025	1.31 ± 0.47	0.728 ± 0.2	1.02 ± 0.018	1.05 ± 0.032	0.264 ± 0.12	0.589 ± 0.41	1.01 ± 0.23	0.882 ± 0.01
CON=C(C(=O)NC1C(=O)N2C(C(=O)[O-])=C(COC(C)=O)CSC12)c1csc(N)n1.[Na+] (stereo not drawn)	0.696 ± 0.52	0.4103 ± 0.0017	0.569 ± 0.58	1.11 ± 0.28	0.68 ± 0.16	0.914 ± 0.13	1.04 ± 0.053	0.0697 ± 0.016	0.575 ± 0.37	0.939 ± 0.19	0.608 ± 0.48
COc1cc2c(cc1OC)C(=O)C(CC1CCN(Cc3ccccc3)CC1)C2.Cl (stereo not drawn)	0.363 ± 0.072	0.802 ± 0.32	1.19 ± 0.057	1.18 ± 0.28	0.713 ± 0.2	0.766 ± 0.067	0.892 ± 0.1	0.486 ± 0.059	0.456 ± 0.32	0.934 ± 0.17	0.85 ± 0.011
NCc1ccccc1CC(=O)NC1C(=O)N2C(C(=O)O)=C(CSc3nnnn3CC(=O)O)CSC12 (stereo not drawn)	1.03 ± 0.026	0.487 ± 0.014	1.19 ± 0.037	1.38 ± 0.51	0.683 ± 0.18	1.05 ± 0.23	0.988 ± 0.13	0.08776 ± 0.00022	0.581 ± 0.39	0.979 ± 0.2	0.979 ± 0.23
NCC1OC(OC2C(N)CC(N)C(OC3OC(CO)C(O)C(N)C3O)C2O)C(N)CC1O (stereo not drawn)	1.2 ± 0.12	0.45 ± 0.37	1.02 ± 0.084	1.33 ± 0.47	0.71 ± 0.18	0.979 ± 0.048	1 ± 0.013	0.82 ± 0.12	0.611 ± 0.4	0.932 ± 0.15	0.809 ± 0.04
CC(N)O.Cc1cc(CC(C)CC(C)(C)C)n(O)c(=O)c1 (stereo not drawn)	0.964 ± 0.11	0.621 ± 0.26	1.17 ± 0.13	1.16 ± 0.23	0.719 ± 0.22	1.095 ± 0.0024	0.963 ± 0.12	0.844 ± 0.05	0.636 ± 0.43	0.592 ± 0.82	0.884 ± 0.076
CN[C@@H]1[C@H](O[C@H]2[C@H](O[C@@H]3[C@@H](O)[C@H](O)[C@@H](NC(=N)N)[C@H](O)[C@H]3NC(=N)N)O[C@@H](C)[C@]2(O)CO)O[C@@H](CO)[C@H](O)[C@H]1O.CN[C@@H]1[C@H](O[C@H]2[C@H](O[C@@H]3[C@@H](O)[C@H](O)[C@@H](NC(=N)N)[C@H](O)[C@H]3NC(=N)N)O[C@@H](C)[C@]2(O)CO)O[C@@H](CO)[C@H](O)[C@H]1O	0.527 ± 0.36	0.498 ± 0.089	1.09 ± 0.32	1.08 ± 0.055	0.853 ± 0.0042	1.001 ± 0.0056	0.983 ± 0.047	0.803 ± 0.02	0.922 ± 0.86	0.524 ± 0.73	0.481 ± 0.52
CN1CCN(c2c(F)cc3c(=O)c(C(=O)O)cn4c3c2OCN4C)CC1	0.115 ± 0.16	0.53713 ± 0.00022	0.908 ± 0.041	1.17 ± 0.21	0.86 ± 0.01	0.97 ± 0.023	0.958 ± 0.14	0.585 ± 0.19	0.624 ± 0.43	1.17 ± 0.022	0.816 ± 0.086
COC1(NC(=O)Cc2cccs2)C(=O)N2C(C(=O)[O-])=C(COC(N)=O)CSC21.[Na+] (stereo not drawn)	1.11 ± 0.041	0.48 ± 0.015	0.855 ± 0.14	1.41 ± 0.51	0.663 ± 0.13	0.984 ± 0.011	1.08 ± 0.062	0.0814 ± 0.021	0.574 ± 0.37	1.01 ± 0.21	0.829 ± 0.017
NCCC(O)C(=O)NC1CC(N)C(OC2OC(CN)C(O)C(O)C2O)C(O)C1OC1OC(CO)C(O)C(N)C1O.O (stereo not drawn)	0.693 ± 0.16	0.562 ± 0.14	0.998 ± 0.06	0.875 ± 0.12	0.824 ± 0.023	0.994 ± 0.011	0.647 ± 0.01	0.963 ± 0.055	0.564 ± 0.37	0.962 ± 0.21	0.434 ± 0.49
Cc1scc2c1N(C(=O)CN1CCN(C)CC1)c1ccccc1NC2=O.Cl	0.878 ± 0.31	0.526 ± 0.058	1.12 ± 0.35	1.17 ± 0.21	0.65 ± 0.14	1.1 ± 0.12	0.9435 ± 0.0079	0.703 ± 0.12	0.608 ± 0.41	0.931 ± 0.16	0.841 ± 0.091
O=C(O)P(=O)(O)O	0.105 ± 0.15	0.549 ± 0.16	0.871 ± 0.14	0.703 ± 0.39	0.775 ± 0.04	1 ± 0.014	0.914 ± 0.092	0.79 ± 0.12	0.6 ± 0.4	0.945 ± 0.24	0.8 ± 0.14
